Test results from PubChem BioAssay.
A number with no mark means an inactive call. Entries that show only a call come without a potency. For some of these results: Potency and affinity values are given separately. Active and inactive are the calls of the source. Unless noted, no rule for the calls is given here.

What was measured:
[1] = antimalarial activity against Dd2 strain (AID 2302;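 active = growth inhibition above 50% at the single 2 µM test dose, taken to imply half-maximal potency below 2 µM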); conditions: P. falciparum Dd2 in RBCs, LDH growth readout, 72 h; at 2 µM; hits give high values
[2] = human hepatoma cell viability loss – ATP luminescence, cytotoxicity control for P. falciparum antimalarial project, primary screen (AID 2303;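 active = inhibition above 50%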); conditions: HepG2 viability, 24-48 h, at 10 µM, hits give high values
[3] = molecular target: L-lactate dehydrogenase (Plasmodium falciparum (isolate CDC / Honduras)) (UniProt Q27743); test: PfLDH activity inhibition – cell lysate, 3D7 strain, counter-screen for P. falciparum growth inhibition project (AID 2304); conditions: P. falciparum 3D7 crude extract, LDH APAD/NBT absorbance; at 2 µM; hits give high values
Chain of L-lactate dehydrogenase (Plasmodium falciparum (isolate CDC / Honduras)) (Q27743 whole entry, looked up): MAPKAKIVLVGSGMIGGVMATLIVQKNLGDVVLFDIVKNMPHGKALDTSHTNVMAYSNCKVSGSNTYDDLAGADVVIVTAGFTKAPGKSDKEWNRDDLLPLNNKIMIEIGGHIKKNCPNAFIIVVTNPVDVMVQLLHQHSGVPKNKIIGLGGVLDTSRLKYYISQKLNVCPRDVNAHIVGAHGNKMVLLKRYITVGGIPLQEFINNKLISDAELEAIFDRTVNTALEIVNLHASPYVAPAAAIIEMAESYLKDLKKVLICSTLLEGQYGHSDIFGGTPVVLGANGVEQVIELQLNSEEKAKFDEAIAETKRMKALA

[4] = inhibition of 3D7 malaria parasite growth – strain 3D7 (AID 2306); conditions: P. falciparum 3D7 erythrocytic growth, LDH absorbance, 72 h; at 2 µM; hits give high values
[5] = molecular target: Calcium-dependent protein kinase 1 (Plasmodium falciparum (isolate 3D7)) (UniProt P62344); test: PfCDPK1 kinase inhibitors, biochemical, TCAMS library (AID 1159585; cut-off not given, nearly all actives have IC50 up to about 0.98 µM;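 also: inhibitors leave more ATP so luminescence rises with inhibition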); conditions: recombinant PfCDPK1, Kinase-Glo ATP depletion luminescence
Chain of Calcium-dependent protein kinase 1 (Plasmodium falciparum (isolate 3D7)) (P62344 whole entry, looked up): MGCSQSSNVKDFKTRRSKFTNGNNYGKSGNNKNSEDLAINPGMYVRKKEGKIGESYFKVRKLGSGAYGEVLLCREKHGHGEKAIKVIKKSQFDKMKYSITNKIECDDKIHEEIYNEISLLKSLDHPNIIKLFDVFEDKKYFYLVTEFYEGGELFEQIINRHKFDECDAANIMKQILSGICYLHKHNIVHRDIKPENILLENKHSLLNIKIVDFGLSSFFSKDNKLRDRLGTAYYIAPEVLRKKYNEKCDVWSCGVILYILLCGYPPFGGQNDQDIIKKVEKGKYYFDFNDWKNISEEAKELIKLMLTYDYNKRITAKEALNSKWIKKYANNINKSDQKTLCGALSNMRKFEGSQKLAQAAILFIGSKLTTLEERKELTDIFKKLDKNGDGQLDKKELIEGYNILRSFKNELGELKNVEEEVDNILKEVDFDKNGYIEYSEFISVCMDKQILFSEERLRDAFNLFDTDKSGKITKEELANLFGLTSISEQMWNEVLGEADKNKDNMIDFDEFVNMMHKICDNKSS

[6] = molecular target: Plasmodium falciparum protein kinase 6 (PK6, PF3D7_1337100) (UniProt Q8IDW1); test: PfPK6 kinase inhibitors, biochemical, TCAMS library (AID 1159586); conditions: recombinant PfPK6, Kinase-Glo ATP depletion luminescence
Chain of Plasmodium falciparum protein kinase 6 (PK6, PF3D7_1337100) (Q8IDW1 1-305): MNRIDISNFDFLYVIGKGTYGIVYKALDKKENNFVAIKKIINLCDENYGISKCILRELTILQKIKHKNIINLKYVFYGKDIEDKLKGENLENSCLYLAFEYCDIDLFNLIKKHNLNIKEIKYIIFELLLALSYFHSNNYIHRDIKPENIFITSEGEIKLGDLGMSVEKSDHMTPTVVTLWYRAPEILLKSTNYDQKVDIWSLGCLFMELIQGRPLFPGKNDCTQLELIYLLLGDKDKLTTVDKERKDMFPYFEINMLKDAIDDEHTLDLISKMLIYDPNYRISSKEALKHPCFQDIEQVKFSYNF

[7] = molecular target: Protein kinase 7 (PK7), Plasmodium falciparum 3D7 (PF3D7_0213400) (UniProt Q7YTF7); test: inhibition of Plasmodium PK7 catalytic activity – biochemical, TCAMS antimalarial set, Kinase-Glo luminescence (AID 1159587); conditions: recombinant PfPK7, Kinase-Glo ATP depletion luminescence
Chain of Protein kinase 7 (PK7), Plasmodium falciparum 3D7 (PF3D7_0213400) (Q7YTF7 1-343): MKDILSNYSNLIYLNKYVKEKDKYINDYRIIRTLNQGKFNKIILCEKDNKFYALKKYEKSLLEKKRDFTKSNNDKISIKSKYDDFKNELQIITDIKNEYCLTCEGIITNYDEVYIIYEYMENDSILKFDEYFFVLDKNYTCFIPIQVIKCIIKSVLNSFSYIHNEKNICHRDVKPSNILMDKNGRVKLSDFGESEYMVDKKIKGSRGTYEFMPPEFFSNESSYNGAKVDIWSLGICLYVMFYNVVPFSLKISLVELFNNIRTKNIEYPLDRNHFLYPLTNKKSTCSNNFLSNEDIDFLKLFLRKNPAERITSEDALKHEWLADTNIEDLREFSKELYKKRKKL

[8] = molecular target: Calcium-dependent protein kinase 4 (Plasmodium falciparum (isolate 3D7)) (UniProt Q8IBS5); test: PfCDPK4 kinase inhibitors, biochemical, TCAMS library (AID 1159588; cut-off not given, nearly all actives have IC50 up to about 0.91 µM); conditions: recombinant PfCDPK4, Kinase-Glo ATP depletion luminescence
Chain of Calcium-dependent protein kinase 4 (Plasmodium falciparum (isolate 3D7)) (Q8IBS5 whole entry, looked up): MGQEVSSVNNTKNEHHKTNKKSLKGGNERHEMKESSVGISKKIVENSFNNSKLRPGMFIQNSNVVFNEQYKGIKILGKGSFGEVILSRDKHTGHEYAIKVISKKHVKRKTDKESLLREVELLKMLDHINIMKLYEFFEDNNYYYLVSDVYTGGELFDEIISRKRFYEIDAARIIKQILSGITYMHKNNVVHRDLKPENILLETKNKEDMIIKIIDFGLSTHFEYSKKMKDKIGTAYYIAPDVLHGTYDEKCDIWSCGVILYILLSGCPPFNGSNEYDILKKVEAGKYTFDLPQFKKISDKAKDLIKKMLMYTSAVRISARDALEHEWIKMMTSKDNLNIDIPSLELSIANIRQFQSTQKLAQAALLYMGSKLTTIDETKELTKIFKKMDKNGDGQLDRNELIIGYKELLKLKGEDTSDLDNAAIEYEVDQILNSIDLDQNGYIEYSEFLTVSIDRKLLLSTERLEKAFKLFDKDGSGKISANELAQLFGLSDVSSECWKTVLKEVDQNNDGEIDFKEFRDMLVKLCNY

SMILES | growth inhibition [1] | inhibition [2] | inhibition [3] [%] | growth inhibition [4] | outcome [5] | outcome [6] | outcome [7] | outcome [8]
c1ccc2[nH]c(-c3ccc(-c4ccc(CN5CCN(c6ccncc6)CC5)cc4)cc3)nc2c1 | 100% (active) | 48% | -3 | 101% (active) | inactive | inactive | inactive | inactive
CCN(CC)c1ccccc1CNC(=O)c1cc(Cl)c(N)cc1OC | 94% (active) | 6% | -1 | 97% (active) | inactive | inactive | inactive | inactive
Cc1nc(C)c(CC(=O)Nc2cccc(-c3cccc(-c4nc5c(C)cccc5[nH]4)c3)c2)s1 | 35% | 43% | -6 | 92% (active) | inactive | inactive | inactive | inactive
COc1cc(F)c2ncc(Cl)c(CCN3CCC(NCc4ccc5c(n4)NC(=O)CO5)CC3)c2c1 | 19% | 20% | -1 | 89% (active) | inactive | inactive | inactive | inactive
CS(=O)(=O)c1ccc(CNCc2ccc(-c3ccc(-c4nc5ccc(C(F)(F)F)cc5[nH]4)s3)cc2)cc1 | 98% (active) | 49% | -5 | 102% (active) | inactive | inactive | inactive | inactive
CN1CCCN(Cc2ccc(-c3ccc(NC(=O)c4ccc(C#N)cc4)cc3)cc2)CC1 | 28% | 30% | 4 | 91% (active) | inactive | inactive | inactive | inactive
CNC(=O)c1cnc(Nc2ccc(N3CCN(C)CC3)cc2)nc1Nc1cccc(OC(C)C)c1 | 102% (active) | 16% | 4 | 100% (active) | inactive | inactive | inactive | inactive
COc1cc(-c2cc(-c3ccc(S(C)(=O)=O)cc3)cnc2N)ccc1O | 97% (active) | 37% | -2 | 97% (active) | inactive | inactive | inactive | inactive
COc1ccc(-c2cncc3ccc(C(=O)NCCCn4ccnc4)nc23)cc1 | 99% (active) | 28% | -3 | 95% (active) | inactive | inactive | inactive | inactive
CCOC(=O)Nc1cc(-c2csc(N=C(N)N)n2)cc([N+](=O)[O-])c1 | 88% (active) | 12% | -8 | 101% (active) | inactive | inactive | inactive | inactive
Cc1cc(N2CCCCC2)nc2ccc(NC(=O)c3cccc([N+](=O)[O-])c3)cc12 | 99% (active) | 9% | 2 | 95% (active) | inactive | inactive | inactive | inactive
Cc1nnsc1C(=O)Nc1cccc(-c2ccc(-c3nc4ccc(F)cc4[nH]3)s2)c1 | 22% | 62% (active) | 4 | 89% (active) | inactive | inactive | inactive | inactive
CCc1cc2c3c(N)nc(N)nc3ccc2n1C(C)CC (stereo not given) | 99% (active) | 73% (active) | 0 | 100% (active) | inactive | inactive | inactive | inactive
COC[C@H]1CCCN1Cc1ccc(-c2ccc(-c3nc4ccccc4[nH]3)s2)cc1 | 58% (active) | 18% | -2 | 95% (active) | inactive | inactive | inactive | inactive
CC1(C)CCNc2cc(NC(=O)c3ccc(-c4ncccc4C(F)(F)F)cc3)ccc21 | 86% (active) | 7% | -3 | 97% (active) | inactive | inactive | inactive | inactive
CC(=NNC(=S)NCCc1ccccc1)c1ccccn1 | 99% (active) | 73% (active) | 8 | 100% (active) | inactive | inactive | inactive | inactive
O=C(Nc1ccc(Cl)c(C(F)(F)F)c1)Nc1ccc(Cl)c(C(F)(F)F)c1 | 96% (active) | 1% | 6 | 94% (active) | inactive | inactive | inactive | inactive
Nc1ncc(-c2ccccc2)cc1-c1nc2cc(Cl)c(F)cc2[nH]1 | 91% (active) | 37% | 1 | 101% (active) | inactive | inactive | inactive | inactive
COc1ccc2ncc(F)c(CCN3CC[C@H](NC(=O)c4ccc5c(n4)NC(=O)CS5)[C@H](O)C3)c2n1 | 88% (active) | 20% | 0 | 88% (active) | inactive | inactive | inactive | inactive
CCc1c(C)c2ccc3c(c2oc1=O)CN(CCc1ccc(F)cc1)CO3 | 85% (active) | 0% | -2 | 94% (active) | inactive | inactive | inactive | inactive
